# Results as given in PubChem BioAssay (NCATS).
# Records with an inconclusive call do not appear. Entries that show only a call come without a potency. The source made the active and inactive calls. Calls follow the shape of the dose curve; as a rule, active = well fitted inhibition curve with a large enough effect; inconclusive = small, poorly fitted or top-dose-only effect; inactive = flat fitted curve, though single readings scatter.
# Columns and labels:
# Experiment in all cases: qHTS profiling for inhibitors of Plasmodium falciparum proliferation (AID 504749); also: nearly all actives have a fitted effect of over 60% in size
# Settings in all cases: P. falciparum in erythrocytes, SYBR Green DNA, 72 h; series mostly up to 28.7 µM
# CP297 = test system: CP297
# Method in brief: (§1)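 Fluorescence of SYBR Green-bound parasite DNA, read at 485/535 nm, served as the growth measure. Infected erythrocytes were cultured with compound 72 h; artemisinin (0.29 uM) and DMSO wells defined the normalization range.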
# CP305 = test system: CP305
# Method in brief: as §1
# CP315 = test system: CP315
# Method in brief: as §1
# CP325 = test system: CP325
# Method in brief: as §1
# CP329 = test system: CP329
# Method in brief: as §1
# CP335 = test system: CP335
# Method in brief: as §1
# DFO2036 = test system: DFO2036
# Method in brief: as §1
# DIV17 = test system: DIV17
# Method in brief: as §1
# DIV30 = test system: DIV30
# Method in brief: as §1
# Dd2 = test system: Dd2
# Method in brief: as §1
# ECU = test system: ECU
# Method in brief: as §1
# FAB9 = test system: FAB9
# Method in brief: as §1
# GB4 = test system: GB4
# Method in brief: as §1
# HB3 = test system: HB3
# Method in brief: as §1
# JCK = test system: JCK
# Method in brief: as §1
# N140 = test system: N140
# Method in brief: as §1
# P93_24 = test system: P93_24
# Method in brief: as §1
# DIV14 = test system: DIV14
# Method in brief: as §1
# ICS = test system: ICS
# Method in brief: as §1
# P94_40 = test system: P94_40
# Method in brief: as §1
# Potency is read from the fitted curve at half-maximal effect.
Structure (SMILES),Potency (CP297),Potency (CP305),Potency (CP315),Potency (CP325),Potency (CP329),Potency (CP335),Potency (DFO2036),Potency (DIV17),Potency (DIV30),Potency (Dd2),Potency (ECU),Potency (FAB9),Potency (GB4),Potency (HB3),Potency (JCK),Potency (N140),Potency (P93_24),Potency (DIV14),Potency (ICS),Potency (P94_40)
O=[N+]([O-])c1c(Cl)cccc1-c1c[nH]cc1Cl,inactive,inactive,inactive,inactive,inactive,inactive,inactive,inactive,inactive,inactive,inactive,inactive,inactive,inactive,inactive,inactive,inactive,–,–,–
NCC[C@H](O)C(=O)N[C@@H]1C[C@H](N)[C@@H](O[C@H]2O[C@H](CN)[C@@H](O)[C@H](O)[C@H]2O)[C@H](O)[C@H]1O[C@H]1O[C@H](CO)[C@@H](O)[C@H](N)[C@H]1O,inactive,inactive,inactive,inactive,inactive,–,inactive,inactive,inactive,inactive,inactive,inactive,inactive,inactive,inactive,inactive,inactive,inactive,inactive,inactive
CCSc1ccc2c(c1)N(CCCN1CCN(C)CC1)c1ccccc1S2,inactive,inactive,inactive,inactive,inactive,inactive,inactive,–,inactive,inactive,inactive,inactive,–,inactive,inactive,inactive,inactive,–,–,inactive
O=C1c2ccccc2CN2C(=O)c3ccccc3CN12,inactive,inactive,inactive,inactive,inactive,inactive,inactive,–,inactive,inactive,–,inactive,inactive,inactive,inactive,inactive,inactive,inactive,inactive,inactive
CC(CCc1ccc(O)cc1)NCC(O)c1ccc(O)cc1 (centres undefined),inactive,inactive,inactive,inactive,inactive,inactive,inactive,inactive,inactive,inactive,inactive,inactive,inactive,inactive,inactive,inactive,inactive,–,inactive,inactive
O=C(OCc1ccccc1)c1cccnc1,inactive,inactive,inactive,inactive,inactive,inactive,inactive,inactive,inactive,inactive,inactive,inactive,inactive,inactive,inactive,inactive,inactive,–,–,inactive
C[C@H]1O[C@@H](O[C@H]2[C@@H](O)C[C@H](O[C@H]3[C@@H](O)C[C@H](O[C@H]4CC[C@@]5(C)[C@H](CC[C@@H]6[C@@H]5C[C@@H](O)[C@]5(C)[C@@H](C7=CC(=O)OC7)CC[C@]65O)C4)O[C@@H]3C)O[C@@H]2C)C[C@H](O)[C@@H]1O,inactive,inactive,inactive,inactive,inactive,inactive,inactive,inactive,inactive,inactive,inactive,inactive,inactive,inactive,inactive,inactive,inactive,–,inactive,inactive
O=C(OCc1ccccc1)c1ccc(O)cc1,inactive,inactive,inactive,inactive,inactive,inactive,inactive,inactive,inactive,inactive,inactive,inactive,inactive,inactive,inactive,inactive,inactive,–,inactive,inactive
C=CCOc1ccc(CC(=O)O)cc1Cl,inactive,inactive,inactive,inactive,inactive,–,inactive,inactive,inactive,inactive,inactive,inactive,inactive,inactive,inactive,inactive,inactive,inactive,inactive,inactive
O=P(O)(O)OP(=O)(O)O,inactive,inactive,inactive,inactive,inactive,inactive,inactive,–,–,inactive,inactive,inactive,–,inactive,–,8.91 µM (active),inactive,–,–,–
CC1CC(OC(=O)C(O)c2ccccc2)CC(C)(C)C1 (centres undefined),inactive,inactive,inactive,inactive,inactive,–,inactive,inactive,inactive,inactive,inactive,inactive,inactive,inactive,inactive,inactive,inactive,inactive,inactive,inactive
O=C(Nc1ccc(O)cc1)c1ccccc1O,inactive,inactive,inactive,inactive,inactive,–,inactive,inactive,–,inactive,–,inactive,inactive,inactive,inactive,inactive,inactive,inactive,inactive,inactive
CN(C)c1ccc(C(=C2C=CC(=[N+](C)C)C=C2)c2c(O)c(S(=O)(=O)[O-])cc3cc(S(=O)(=O)O)ccc23)cc1,inactive,inactive,inactive,inactive,inactive,inactive,inactive,–,inactive,inactive,inactive,inactive,–,inactive,inactive,inactive,inactive,–,inactive,inactive
C=CC(=O)O,inactive,inactive,inactive,inactive,inactive,inactive,inactive,inactive,inactive,inactive,inactive,inactive,inactive,inactive,inactive,inactive,inactive,–,inactive,inactive
CCCCCc1ccc(C)cc1O,inactive,inactive,inactive,inactive,inactive,inactive,inactive,–,inactive,inactive,inactive,inactive,–,inactive,inactive,inactive,inactive,–,7.08 µM (active),inactive
C[C@]12CCC(=O)C[C@@H]1CC[C@@H]1[C@@H]2CC[C@]2(C)C=CC[C@@H]12,inactive,inactive,inactive,inactive,inactive,–,inactive,inactive,inactive,inactive,inactive,inactive,inactive,–,inactive,–,inactive,inactive,–,inactive
Cc1c(C)c2c(c(C)c1OC(=O)CCC(=O)O)CC[C@@](C)(CCC[C@H](C)CCC[C@H](C)CCCC(C)C)O2,inactive,inactive,inactive,inactive,inactive,–,inactive,inactive,inactive,11.2 µM (active),inactive,inactive,inactive,–,inactive,inactive,inactive,inactive,11.2 µM (active),inactive
N=C(N)c1ccc(/C=C/c2ccc(C(=N)N)cc2O)cc1,5.36 µM (active),6.01 µM (active),6.01 µM (active),3.38 µM (active),2.13 µM (active),–,1.12 µM (active),6.01 µM (active),2.13 µM (active),0.112 µM (active),10 µM (active),1.26 µM (active),0.536 µM (active),11.2 µM (active),inactive,17.8 µM (active),–,6.75 µM (active),1.26 µM (active),8.91 µM (active)
O=C(O)CC/C=C\CC[C@@H]1[C@@H](N2CCCCC2)[C@@H](O)C[C@@H]1OCc1ccc(-c2ccccc2)cc1,inactive,inactive,inactive,inactive,inactive,inactive,inactive,–,inactive,inactive,inactive,inactive,inactive,inactive,inactive,inactive,inactive,inactive,–,inactive

Structure (SMILES),Potency (CP297),Potency (CP305),Potency (CP315),Potency (CP325),Potency (CP329),Potency (CP335),Potency (DFO2036),Potency (DIV17),Potency (DIV30),Potency (Dd2),Potency (ECU),Potency (FAB9),Potency (GB4),Potency (HB3),Potency (JCK),Potency (N140),Potency (P93_24),Potency (DIV14),Potency (ICS),Potency (P94_40)
CN(C)CCOc1ccc(/C(=C(/CCCl)c2ccccc2)c2ccccc2)cc1,inactive,inactive,inactive,inactive,inactive,inactive,inactive,–,inactive,inactive,inactive,inactive,–,inactive,inactive,inactive,inactive,–,inactive,inactive
CCCCCCCCCCCCCCCCCC(=O)OC[C@@H](O)[C@H]1OC[C@H](O)[C@H]1O,inactive,inactive,inactive,inactive,inactive,inactive,inactive,inactive,–,inactive,inactive,inactive,inactive,inactive,inactive,inactive,inactive,–,inactive,inactive
CC(C)=CCC/C(C)=C/C=C/C(C)=C/C=C/C(C)=C/C=C/C=C(C)/C=C/C=C(C)/C=C/C=C(\C)CCC=C(C)C,inactive,inactive,inactive,inactive,inactive,inactive,inactive,inactive,inactive,inactive,–,inactive,inactive,–,inactive,inactive,–,–,11.2 µM (active),–
Cc1ccc(C(C)(C)c2ccc(C)cc2)cc1,inactive,inactive,inactive,inactive,inactive,inactive,inactive,inactive,inactive,inactive,inactive,inactive,inactive,inactive,inactive,inactive,inactive,–,inactive,inactive
Cn1c(=O)c2c(ncn2CCOC(=O)C(C)(C)Oc2ccc(Cl)cc2)n(C)c1=O,inactive,inactive,inactive,inactive,inactive,inactive,–,inactive,inactive,inactive,–,inactive,inactive,inactive,inactive,–,–,inactive,inactive,–
FC(F)(F)C(F)(F)C(F)(F)C(F)(F)C(F)(F)F,inactive,inactive,inactive,inactive,inactive,inactive,inactive,inactive,inactive,inactive,inactive,inactive,inactive,inactive,inactive,inactive,inactive,–,inactive,inactive
COC(=O)[C@@H](N)CS,inactive,inactive,inactive,inactive,inactive,–,inactive,inactive,inactive,inactive,inactive,inactive,inactive,inactive,inactive,inactive,inactive,inactive,inactive,inactive
OC1OC[C@@H](O)[C@H](O)[C@@H]1O (some centres undefined),inactive,inactive,inactive,inactive,inactive,–,inactive,inactive,inactive,inactive,inactive,inactive,inactive,inactive,inactive,inactive,inactive,inactive,inactive,inactive
CCOC(=O)[C@@H](N)CS,inactive,inactive,inactive,inactive,inactive,–,inactive,inactive,inactive,inactive,inactive,inactive,inactive,inactive,inactive,inactive,inactive,inactive,inactive,inactive
C=CCN1CCCC1CNC(=O)c1cc(S(N)(=O)=O)cc(OC)c1OC (centres undefined),inactive,inactive,inactive,inactive,inactive,inactive,–,inactive,inactive,inactive,inactive,inactive,inactive,inactive,inactive,inactive,inactive,inactive,inactive,inactive
COc1ccccc1N1CCN(CCCC(=O)c2ccc(F)cc2)CC1,inactive,inactive,inactive,inactive,inactive,inactive,inactive,–,inactive,inactive,inactive,inactive,inactive,inactive,inactive,inactive,inactive,–,–,inactive
COC(=O)CCC[N+](C)(C)C,inactive,inactive,inactive,inactive,inactive,inactive,inactive,inactive,inactive,inactive,inactive,inactive,inactive,inactive,inactive,inactive,inactive,–,inactive,inactive
O=C(O)c1cc(N=Nc2ccc(O)c(C(=O)O)c2)ccc1O,inactive,inactive,inactive,inactive,inactive,inactive,inactive,inactive,inactive,inactive,inactive,inactive,inactive,inactive,inactive,inactive,inactive,–,–,inactive
Cc1ncc(C[n+]2csc(CCO)c2C)c(N)n1,inactive,inactive,inactive,inactive,inactive,–,inactive,inactive,inactive,inactive,inactive,inactive,inactive,inactive,inactive,inactive,inactive,inactive,inactive,inactive
COc1ccc2nc(NC(=O)Nc3ccccc3)sc2c1,inactive,inactive,inactive,inactive,–,inactive,inactive,4.78 µM (active),–,–,inactive,inactive,–,inactive,inactive,–,inactive,–,7.94 µM (active),inactive
CCN(CC)CCC(=O)N1c2ccccc2Sc2ccc(C(F)(F)F)cc21,inactive,inactive,inactive,inactive,inactive,–,inactive,–,–,–,inactive,inactive,–,inactive,inactive,inactive,–,6.75 µM (active),–,inactive
COc1ccc2c(c1)OC(C)(C)C(c1ccccc1)C2c1ccc(OCCN2CCCC2)cc1 (centres undefined),15.1 µM (active),13.5 µM (active),–,6.75 µM (active),–,3.79 µM (active),4.47 µM (active),7.57 µM (active),12 µM (active),3.98 µM (active),8.91 µM (active),–,4.78 µM (active),7.94 µM (active),–,5.01 µM (active),5.01 µM (active),6.75 µM (active),2.82 µM (active),6.31 µM (active)
CC[C@H]1OC(=O)[C@H](C)[C@@H](O[C@H]2C[C@@](C)(OC)[C@@H](O)[C@H](C)O2)[C@H](C)[C@@H](O[C@@H]2O[C@H](C)C[C@H](N(C)C)[C@H]2O)[C@](C)(O)C[C@@H](C)CN(C)[C@H](C)[C@@H](O)[C@]1(C)O,5.36 µM (active),–,–,–,–,5.36 µM (active),5.01 µM (active),–,–,0.355 µM (active),–,inactive,7.57 µM (active),–,inactive,8.91 µM (active),–,–,–,2.51 µM (active)
NCCO/C=C/[C@H](N)C(=O)O,inactive,inactive,inactive,–,inactive,inactive,inactive,inactive,inactive,inactive,inactive,inactive,inactive,inactive,inactive,inactive,inactive,inactive,inactive,inactive
